Measured values as given in PubChem BioAssay AID1159580 (chemical genetic matrix, 2015).
Several values for one entry are separate records, joined by “and”; a condition that tells them apart may be missing. Identical values can stand only once. Among all 5,500 compounds or so, about 2,000 (36%) were called active. Roughly 18% stayed inconclusive and do not appear here. Cut-off read from the data, not from the text of the source: active = normalized growth mostly below about 0.91 (no sharp cut-off); inconclusive = no clear call, values can overlap the other calls; inactive = mostly above about 0.92. This is one part of the list.

Assay: chemical genetic growth profiling, strain panel (AID 1159580);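 note: tested at 20 µM; growth read once vehicle control cultures reached saturation at 30 °C; 1 = growth at the plate median or of vehicle wells; lower values mean less growth of the strain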
Conditions: S. cerevisiae deletion strains, growth OD

Measured: normalized growth

NC(N)=NS(=O)(=O)c1ccc(N)cc1
inactive: locus YAL021C, strain ccr4, stronger effect = lower value 0.976 | locus YAL026C, strain drs2, stronger effect = lower value 0.991 | locus YAL030W, strain snc1, stronger effect = lower value 0.979 | locus YBL061C, strain skt5, stronger effect = lower value 0.991 | locus YBR009C, strain hhf1, stronger effect = lower value 0.981 | locus YBR021W, strain FUR4, stronger effect = lower value 1.02 | locus YBR023C, strain chs3, stronger effect = lower value 0.981 | locus YBR171W, strain sec66, stronger effect = lower value 0.994 | locus YBR229C, strain ROT2, stronger effect = lower value 1.01 | locus YBR231C, strain swc5, stronger effect = lower value 0.993 | locus YBR279W, strain paf1, stronger effect = lower value 0.986 | locus YCL011C, strain gbp2, stronger effect = lower value 0.981 | locus YCL016C, strain dcc1, stronger effect = lower value 0.983 | locus YCL029C, strain bik1, stronger effect = lower value 1 | locus YCL061C, strain MRC1, stronger effect = lower value 1.01 | locus YCL069W, strain vba3, stronger effect = lower value 0.991 | locus YCR088W, strain abp1, stronger effect = lower value 0.992 | locus YDL005C, strain med2, stronger effect = lower value 0.987 | locus YDL035C, strain GPR1, stronger effect = lower value 1.02 | locus YDL040C, strain nat1, stronger effect = lower value 0.975 | locus YDL074C, strain BRE1, stronger effect = lower value 1.04 | locus YDL101C, strain DUN1, stronger effect = lower value 1.02 | locus YDL134C, strain PPH21, stronger effect = lower value 1.01 | locus YDL185W, strain tfp1, stronger effect = lower value 1 | locus YDL192W, strain arf1, stronger effect = lower value 0.996 | locus YDR001C, strain nth1, stronger effect = lower value 0.99 | locus YDR069C, strain doa4, stronger effect = lower value 0.986 | locus YDR101C, strain arx1, stronger effect = lower value 0.995 | locus YDR137W, strain rgp1, stronger effect = lower value 1.03 | locus YDR150W, strain NUM1, stronger effect = lower value 1.02 | locus YDR159W, strain sac3, stronger effect = lower value 0.992 | locus YDR162C, strain NBP2, stronger effect = lower value 1.01 | locus YDR195W, strain ref2 0.934 | locus YDR297W, strain sur2, stronger effect = lower value 0.984 | locus YDR318W, strain mcm21, stronger effect = lower value 0.998 | locus YDR334W, strain swr1, stronger effect = lower value 0.979 | locus YDR335W, strain msn5, stronger effect = lower value 0.992 | locus YDR388W, stronger effect = lower value 0.999 | locus YDR392W, strain spt3, stronger effect = lower value 0.99 | locus YDR502C, strain sam2, stronger effect = lower value 0.997 | locus YEL003W, strain gim4, stronger effect = lower value 0.99 | locus YEL037C, strain rad23, stronger effect = lower value 0.983 | locus YEL061C, strain CIN8 (second series), stronger effect = lower value 0.974 | locus YEL061C, strain CIN8, stronger effect = lower value 1.01 | locus YER015W, strain faa2, stronger effect = lower value 0.985 | locus YER016W, strain bim1, stronger effect = lower value 0.987 | locus YER110C, stronger effect = lower value 0.993 | locus YER111C, strain swi4, stronger effect = lower value 0.993 | locus YER155C, strain BEM2 (second series), stronger effect = lower value 0.987 | locus YER155C, strain BEM2, stronger effect = lower value 1.01 | locus YER167W, strain BCK2, stronger effect = lower value 1 | locus YFR010W, strain ubp6, stronger effect = lower value 0.99 | locus YGL078C, strain dbp3, stronger effect = lower value 0.987 | locus YGL086W, strain mad1, stronger effect = lower value 1.01 | locus YGL167C, strain pmr1, stronger effect = lower value 0.987 | locus YGL173C, strain kem1, stronger effect = lower value 0.988 | locus YGL227W, strain vid30, stronger effect = lower value 0.974 | locus YGL240W, strain doc1, stronger effect = lower value 0.997 | locus YGL248W, strain PDE1, stronger effect = lower value 1.03 | locus YGL253W, strain hxk2, stronger effect = lower value 0.986 | locus YGR078C, strain PAC10, stronger effect = lower value 1.04 | locus YGR135W, strain pre9, stronger effect = lower value 0.989 | locus YGR252W, strain gcn5, stronger effect = lower value 0.963 | locus YHR013C, strain ard1, stronger effect = lower value 0.961 | locus YHR027C, strain rpn1, stronger effect = lower value 0.976 | locus YHR030C, strain SLT2, stronger effect = lower value 1.01 and 0.978 | locus YHR079C, strain IRE1 (second series), stronger effect = lower value 0.99 | locus YHR079C, strain IRE1, stronger effect = lower value 0.97 | locus YHR094C, strain hxt1, stronger effect = lower value 0.988 | locus YHR129C, strain ARP1, stronger effect = lower value 1.02 | locus YHR142W, strain chs7, stronger effect = lower value 0.988 | locus YHR200W, strain rpn10, stronger effect = lower value 0.985 | locus YIL066C, strain RNR3, stronger effect = lower value 1.03 | locus YIL073C, strain SPO22, stronger effect = lower value 0.989 | locus YIL125W, strain kgd1, stronger effect = lower value 0.989 | locus YIR030C, strain dcg1, stronger effect = lower value 0.994 | locus YJL092W, strain hpr5, stronger effect = lower value 0.991 | locus YJL095W, strain BCK1 (second series), stronger effect = lower value 0.988 | locus YJL095W, strain BCK1, stronger effect = lower value 1.05 and 0.986 | locus YJL115W, strain asf1, stronger effect = lower value 0.966 | locus YJL129C, strain trk1, stronger effect = lower value 0.984 | locus YJL134W, strain LCB3, stronger effect = lower value 1 | locus YJL154C, strain vps35, stronger effect = lower value 0.986 | locus YJL164C, strain tpk1, stronger effect = lower value 0.984 | locus YJL166W, strain qcr8, stronger effect = lower value 0.98 | locus YJL168C, strain set2, stronger effect = lower value 0.996 | locus YJL187C, strain SWE1 (second series), stronger effect = lower value 1.03 | locus YJL187C, strain SWE1, stronger effect = lower value 0.989 | locus YJR043C, strain POL32, stronger effect = lower value 1.05
